The text below walks through data of ChEMBL document CHEMBL1961873, “Compounds: GSK PKIS; Assays: Nanosyn kinase panel” (2012).

One may read the inhibition as the drop in the measured response relative to a control, in per cent.

In assay [1] the target is Tyrosine-protein kinase Fyn (Homo sapiens) (UniProt P06241). The settings on record: at 1 µM.
Assay [2] has as its target Tyrosine-protein kinase HCK (Homo sapiens) (UniProt P08631). Conditions: at 0.1 µM.
Assay [3] has the same target. The settings on record: at 1 µM.
Assay [4] has as its target Insulin-like growth factor 1 receptor (Homo sapiens) (UniProt P08069). The settings on record: at 0.1 µM.
For assay [5] the target is unchanged. Conditions: at 1 µM.
Assay [6] deals with Insulin receptor (Homo sapiens) (UniProt P06213). The settings on record: at 0.1 µM.
Assay [7] shares this target. Conditions: at 1 µM.
The target of assay [8] is Insulin receptor-related protein (Homo sapiens) (UniProt P14616). Conditions: at 0.1 µM.
For assay [9] the target is unchanged. The settings on record: at 1 µM.
Assay [10] addresses T1, Tyrosine-protein kinase ITK/TSK (Homo sapiens) (UniProt Q08881).
T1 sequence (whole entry): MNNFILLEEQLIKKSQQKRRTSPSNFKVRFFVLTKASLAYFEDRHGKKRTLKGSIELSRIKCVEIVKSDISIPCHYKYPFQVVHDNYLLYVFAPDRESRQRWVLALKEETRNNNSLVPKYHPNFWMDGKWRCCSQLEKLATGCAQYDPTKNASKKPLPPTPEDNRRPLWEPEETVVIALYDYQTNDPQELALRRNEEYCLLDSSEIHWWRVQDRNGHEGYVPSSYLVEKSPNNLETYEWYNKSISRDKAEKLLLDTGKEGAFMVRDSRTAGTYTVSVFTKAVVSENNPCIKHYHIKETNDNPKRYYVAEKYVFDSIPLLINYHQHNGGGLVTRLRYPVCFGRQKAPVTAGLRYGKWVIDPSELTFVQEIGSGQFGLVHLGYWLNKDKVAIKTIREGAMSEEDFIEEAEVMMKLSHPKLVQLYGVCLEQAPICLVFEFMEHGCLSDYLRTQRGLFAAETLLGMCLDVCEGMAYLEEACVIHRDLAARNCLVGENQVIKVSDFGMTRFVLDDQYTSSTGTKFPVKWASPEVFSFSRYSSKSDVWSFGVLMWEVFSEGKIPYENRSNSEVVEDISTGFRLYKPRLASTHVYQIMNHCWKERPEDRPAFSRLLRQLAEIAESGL
The settings on record: at 0.1 µM.

The target in assay [11] is T1, Tyrosine-protein kinase ITK/TSK (Homo sapiens). The settings on record: at 1 µM.
Assay [12] concerns the target Tyrosine-protein kinase JAK1 (Homo sapiens) (UniProt P23458). The settings on record: at 0.1 µM.
Assay [13] shares this target. Conditions: at 1 µM.
Assay [14] addresses Tyrosine-protein kinase JAK2 (Homo sapiens) (UniProt O60674). The settings on record: at 0.1 µM.
For assay [15] the target is unchanged. The settings on record: at 1 µM.
Assay [16] deals with T2, Tyrosine-protein kinase JAK3 (Homo sapiens) (UniProt P52333).
T2 sequence (whole entry): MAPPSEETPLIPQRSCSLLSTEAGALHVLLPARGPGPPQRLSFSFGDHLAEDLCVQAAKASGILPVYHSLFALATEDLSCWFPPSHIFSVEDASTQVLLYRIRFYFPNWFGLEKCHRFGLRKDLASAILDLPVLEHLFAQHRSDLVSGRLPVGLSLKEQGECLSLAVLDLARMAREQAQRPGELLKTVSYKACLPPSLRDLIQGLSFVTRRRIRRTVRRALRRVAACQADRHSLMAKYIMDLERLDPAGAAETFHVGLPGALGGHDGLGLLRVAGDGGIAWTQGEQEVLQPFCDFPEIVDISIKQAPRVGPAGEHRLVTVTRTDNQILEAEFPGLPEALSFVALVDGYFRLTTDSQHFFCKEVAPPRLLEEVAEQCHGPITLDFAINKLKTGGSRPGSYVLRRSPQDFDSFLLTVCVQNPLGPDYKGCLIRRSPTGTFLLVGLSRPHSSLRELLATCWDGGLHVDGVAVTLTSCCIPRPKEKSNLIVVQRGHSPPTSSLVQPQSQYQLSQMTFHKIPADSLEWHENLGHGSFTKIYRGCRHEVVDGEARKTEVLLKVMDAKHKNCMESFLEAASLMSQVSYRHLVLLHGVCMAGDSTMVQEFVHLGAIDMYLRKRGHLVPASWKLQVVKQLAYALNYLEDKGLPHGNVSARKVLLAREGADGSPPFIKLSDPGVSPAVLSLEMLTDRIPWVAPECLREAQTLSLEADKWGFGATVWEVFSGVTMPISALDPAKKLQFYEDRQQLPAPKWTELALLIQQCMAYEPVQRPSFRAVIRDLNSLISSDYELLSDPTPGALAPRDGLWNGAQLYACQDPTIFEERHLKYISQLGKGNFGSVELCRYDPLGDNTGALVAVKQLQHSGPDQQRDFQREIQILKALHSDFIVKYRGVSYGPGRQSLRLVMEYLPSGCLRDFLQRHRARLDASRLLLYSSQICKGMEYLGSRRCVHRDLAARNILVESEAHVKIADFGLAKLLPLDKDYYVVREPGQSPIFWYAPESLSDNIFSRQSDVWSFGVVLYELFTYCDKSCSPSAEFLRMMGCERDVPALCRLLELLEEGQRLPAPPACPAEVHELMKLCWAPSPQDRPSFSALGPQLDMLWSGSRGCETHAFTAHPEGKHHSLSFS
The settings on record: at 0.1 µM.

Assay [17] concerns the target T2, Tyrosine-protein kinase JAK3 (Homo sapiens). The settings on record: at 1 µM.
In assay [18] the target is Vascular endothelial growth factor receptor 2 (Homo sapiens) (UniProt P35968). Conditions: at 0.1 µM.
Assay [19] has the same target. Conditions: at 1 µM.
Assay [20] concerns the target Mast/stem cell growth factor receptor Kit (Homo sapiens) (UniProt P10721). Conditions: at 0.1 µM.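 Further: values are mean inhibition of KIT, from the GSK PKIS dataset.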

Sequence of Tyrosine-protein kinase JAK1 (Homo sapiens) (P23458 whole entry): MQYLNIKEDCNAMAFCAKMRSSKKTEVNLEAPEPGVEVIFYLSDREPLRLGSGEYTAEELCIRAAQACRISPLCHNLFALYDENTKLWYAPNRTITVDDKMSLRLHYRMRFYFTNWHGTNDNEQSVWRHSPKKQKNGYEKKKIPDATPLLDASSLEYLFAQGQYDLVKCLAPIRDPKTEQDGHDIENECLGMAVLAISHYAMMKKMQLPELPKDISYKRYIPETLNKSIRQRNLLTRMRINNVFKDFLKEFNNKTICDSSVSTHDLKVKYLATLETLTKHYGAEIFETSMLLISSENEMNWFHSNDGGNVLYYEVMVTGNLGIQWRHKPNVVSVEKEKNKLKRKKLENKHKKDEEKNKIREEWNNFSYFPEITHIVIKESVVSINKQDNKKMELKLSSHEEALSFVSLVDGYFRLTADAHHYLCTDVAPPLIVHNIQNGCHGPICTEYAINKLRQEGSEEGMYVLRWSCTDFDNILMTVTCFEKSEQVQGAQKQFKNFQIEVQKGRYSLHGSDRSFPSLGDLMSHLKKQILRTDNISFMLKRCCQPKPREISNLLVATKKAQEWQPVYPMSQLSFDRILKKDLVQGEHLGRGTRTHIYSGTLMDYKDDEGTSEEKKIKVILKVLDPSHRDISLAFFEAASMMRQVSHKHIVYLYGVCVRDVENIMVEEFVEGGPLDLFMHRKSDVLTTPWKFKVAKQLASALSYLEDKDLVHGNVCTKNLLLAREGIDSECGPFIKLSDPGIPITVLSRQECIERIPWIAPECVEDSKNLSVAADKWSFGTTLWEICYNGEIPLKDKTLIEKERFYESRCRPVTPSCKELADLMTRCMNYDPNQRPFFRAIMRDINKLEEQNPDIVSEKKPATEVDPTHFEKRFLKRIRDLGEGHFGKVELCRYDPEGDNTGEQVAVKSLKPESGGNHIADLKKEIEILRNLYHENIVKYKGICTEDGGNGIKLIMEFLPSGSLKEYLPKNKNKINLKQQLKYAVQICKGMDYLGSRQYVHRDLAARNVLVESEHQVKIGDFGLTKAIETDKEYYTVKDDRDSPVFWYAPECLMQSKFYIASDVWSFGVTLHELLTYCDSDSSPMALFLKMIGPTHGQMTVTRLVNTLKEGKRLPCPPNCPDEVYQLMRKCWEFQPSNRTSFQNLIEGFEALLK
Sequence of Vascular endothelial growth factor receptor 2 (Homo sapiens) (P35968 whole entry): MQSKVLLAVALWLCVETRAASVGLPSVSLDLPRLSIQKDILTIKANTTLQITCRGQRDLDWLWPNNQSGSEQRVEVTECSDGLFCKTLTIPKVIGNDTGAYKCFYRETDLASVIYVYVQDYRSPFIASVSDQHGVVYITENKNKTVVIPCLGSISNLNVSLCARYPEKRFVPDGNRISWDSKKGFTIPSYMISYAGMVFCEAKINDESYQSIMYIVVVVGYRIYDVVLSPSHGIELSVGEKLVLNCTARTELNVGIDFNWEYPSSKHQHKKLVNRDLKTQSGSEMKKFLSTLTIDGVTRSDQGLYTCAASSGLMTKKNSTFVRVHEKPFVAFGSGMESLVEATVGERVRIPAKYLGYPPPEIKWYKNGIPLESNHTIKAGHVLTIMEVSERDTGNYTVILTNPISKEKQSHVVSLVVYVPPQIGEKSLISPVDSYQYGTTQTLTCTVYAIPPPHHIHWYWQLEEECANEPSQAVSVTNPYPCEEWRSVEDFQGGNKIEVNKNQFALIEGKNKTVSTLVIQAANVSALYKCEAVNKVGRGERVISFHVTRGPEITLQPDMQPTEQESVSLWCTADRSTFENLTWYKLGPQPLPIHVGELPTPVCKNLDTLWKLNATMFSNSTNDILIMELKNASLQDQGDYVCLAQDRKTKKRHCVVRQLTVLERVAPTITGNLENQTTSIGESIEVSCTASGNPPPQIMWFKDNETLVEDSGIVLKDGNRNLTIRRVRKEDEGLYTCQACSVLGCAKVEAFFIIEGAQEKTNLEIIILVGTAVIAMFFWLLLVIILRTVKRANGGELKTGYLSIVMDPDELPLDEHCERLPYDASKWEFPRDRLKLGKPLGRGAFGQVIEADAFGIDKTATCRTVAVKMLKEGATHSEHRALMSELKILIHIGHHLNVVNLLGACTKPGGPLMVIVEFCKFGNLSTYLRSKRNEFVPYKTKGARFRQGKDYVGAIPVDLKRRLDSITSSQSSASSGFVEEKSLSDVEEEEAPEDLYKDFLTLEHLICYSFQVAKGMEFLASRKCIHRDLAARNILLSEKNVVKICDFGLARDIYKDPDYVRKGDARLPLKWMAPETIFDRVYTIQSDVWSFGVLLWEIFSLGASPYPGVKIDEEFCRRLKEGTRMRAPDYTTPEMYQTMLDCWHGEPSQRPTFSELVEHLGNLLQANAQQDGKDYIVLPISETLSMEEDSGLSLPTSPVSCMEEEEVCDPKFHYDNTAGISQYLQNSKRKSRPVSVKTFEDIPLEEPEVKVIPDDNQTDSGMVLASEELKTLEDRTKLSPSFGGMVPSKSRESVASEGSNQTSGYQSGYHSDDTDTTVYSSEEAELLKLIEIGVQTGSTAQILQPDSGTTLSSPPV
Sequence of Tyrosine-protein kinase HCK (Homo sapiens) (P08631 2-526 limits assumed): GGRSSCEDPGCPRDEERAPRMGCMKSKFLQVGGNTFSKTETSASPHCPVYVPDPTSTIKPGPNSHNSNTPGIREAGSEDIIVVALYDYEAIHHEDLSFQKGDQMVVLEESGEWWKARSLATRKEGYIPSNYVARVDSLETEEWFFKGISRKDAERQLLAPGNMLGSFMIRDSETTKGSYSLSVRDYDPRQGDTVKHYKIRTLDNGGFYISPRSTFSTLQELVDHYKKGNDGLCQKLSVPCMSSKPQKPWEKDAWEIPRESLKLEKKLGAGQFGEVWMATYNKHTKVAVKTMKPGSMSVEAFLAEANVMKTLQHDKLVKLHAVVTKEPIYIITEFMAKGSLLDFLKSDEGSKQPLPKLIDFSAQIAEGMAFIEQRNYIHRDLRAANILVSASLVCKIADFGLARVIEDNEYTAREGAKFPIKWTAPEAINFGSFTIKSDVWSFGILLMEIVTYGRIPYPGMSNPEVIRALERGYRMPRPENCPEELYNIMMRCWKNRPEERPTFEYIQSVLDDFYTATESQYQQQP
Sequence of Mast/stem cell growth factor receptor Kit (Homo sapiens) (P10721 whole entry): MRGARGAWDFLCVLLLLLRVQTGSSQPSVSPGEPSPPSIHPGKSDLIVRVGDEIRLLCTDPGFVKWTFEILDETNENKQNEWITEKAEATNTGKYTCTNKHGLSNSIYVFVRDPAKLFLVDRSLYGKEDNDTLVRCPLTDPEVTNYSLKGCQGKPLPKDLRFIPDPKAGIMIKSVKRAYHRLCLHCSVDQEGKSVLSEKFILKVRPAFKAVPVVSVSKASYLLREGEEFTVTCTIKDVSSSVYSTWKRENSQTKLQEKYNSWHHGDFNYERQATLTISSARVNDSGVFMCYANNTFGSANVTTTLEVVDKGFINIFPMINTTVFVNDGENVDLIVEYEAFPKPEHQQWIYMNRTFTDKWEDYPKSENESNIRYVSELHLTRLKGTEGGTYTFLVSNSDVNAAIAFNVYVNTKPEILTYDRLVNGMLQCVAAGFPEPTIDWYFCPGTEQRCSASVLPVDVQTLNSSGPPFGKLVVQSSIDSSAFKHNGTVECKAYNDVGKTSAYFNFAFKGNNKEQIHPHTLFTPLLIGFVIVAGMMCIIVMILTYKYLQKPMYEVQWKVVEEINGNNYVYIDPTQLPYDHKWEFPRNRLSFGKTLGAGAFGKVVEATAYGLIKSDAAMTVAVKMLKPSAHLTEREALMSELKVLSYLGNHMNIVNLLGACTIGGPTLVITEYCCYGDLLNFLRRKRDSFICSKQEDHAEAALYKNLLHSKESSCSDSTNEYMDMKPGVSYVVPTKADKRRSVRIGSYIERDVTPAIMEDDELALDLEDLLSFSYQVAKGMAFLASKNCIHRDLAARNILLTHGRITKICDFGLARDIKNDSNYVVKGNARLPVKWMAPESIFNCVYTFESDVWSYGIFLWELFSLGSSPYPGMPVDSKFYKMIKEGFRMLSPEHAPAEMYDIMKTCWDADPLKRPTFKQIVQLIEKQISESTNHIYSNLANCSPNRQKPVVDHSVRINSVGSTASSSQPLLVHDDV
Sequence of Tyrosine-protein kinase Fyn (Homo sapiens) (P06241 2-537 limits assumed): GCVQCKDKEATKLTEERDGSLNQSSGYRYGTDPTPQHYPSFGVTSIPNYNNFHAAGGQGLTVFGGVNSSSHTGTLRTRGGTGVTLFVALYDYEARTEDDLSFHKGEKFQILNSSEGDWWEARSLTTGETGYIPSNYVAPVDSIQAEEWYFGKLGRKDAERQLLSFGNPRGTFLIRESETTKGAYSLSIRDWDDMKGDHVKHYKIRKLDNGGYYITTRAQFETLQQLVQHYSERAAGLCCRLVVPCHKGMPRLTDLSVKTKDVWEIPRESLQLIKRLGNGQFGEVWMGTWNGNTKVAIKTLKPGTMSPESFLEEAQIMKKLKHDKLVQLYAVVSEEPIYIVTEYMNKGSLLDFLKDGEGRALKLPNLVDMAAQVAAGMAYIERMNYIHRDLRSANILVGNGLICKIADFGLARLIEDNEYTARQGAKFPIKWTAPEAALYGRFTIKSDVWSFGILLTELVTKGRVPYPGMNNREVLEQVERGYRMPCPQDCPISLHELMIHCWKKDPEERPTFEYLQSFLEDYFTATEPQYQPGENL

In the case of `CNC(=O)c1cccc(C#Cc2cncnc2Nc2ccc(OCc3cccc(F)c3)c(Cl)c2)c1`, the inhibition is 5.06% in assay [1]; 2.16% in assay [2]; 2.54% in assay [3]; -0.34% in assay [4]; -0.55% in [5]; -2.02% in assay [6]. Also, the inhibition is -0.61% in assay [7]; 0.75% in assay [8]; 0.96% in assay [9]; -0.18% in assay [10]; -0.18% in assay [11]; -1.06% in assay [12]. Moreover, the inhibition in assay [13] was 7.9%; in [14], 0.28%; in [15] it was 1.34%; in assay [16], -1.04%; in assay [17], 1.79%; in assay [18] it was 1.34%. For the same compound, the results for the inhibition in assay [19] and in assay [20] were 3.79% and 2.56%, respectively.
With `COc1ccc2[nH]c3c4[nH]c5ccc(OC)cc5c4c4c(c3c2c1)C(=O)NC4=O`, the inhibition in assay [1] was found to be 19%; in assay [2], 20.1%; in assay [3] it was 75.6%; in assay [4], 5.28%; in assay [5], 4.22%; in assay [6] it was 6.91%. For the same compound, the inhibition in assay [7] came out at 10.3%; in assay [8] it was 3.27%; in assay [9], 6.93%; in assay [10], 1.85%; in assay [11], 6.11%; in assay [12], 0.96%. Besides, the inhibition in assay [13] was 5.89%; in assay [14], -0.61%; in [15], -1.31%; in [16], -1.14%; in [17], 12.8%; in assay [18] it was 42.5%. The inhibition in assay [19] was determined as 68.3%; in [20], 31.3%.
In the case of `CC(=O)Nc1cccc(C#Cc2cncnc2Nc2ccc(OCc3cccc(F)c3)c(Cl)c2)c1`, the inhibition in assay [1] was 5.51%; in assay [2] it was 5.81%; in [3], 9.29%; in [4] it was 1.84%; in assay [5] it was 2.53%; in [6], 3.44%. For the same compound, the inhibition in [7] is 1.06%; in assay [8], 2.25%; in assay [9], 1.77%; in assay [10], 1.8%; in [11], 2.79%; in [12], 6.03%. Further, the inhibition in assay [13] was 3.66%; in assay [14], 4.37%; in [15] it was 6.59%; in [16], 0.59%; in [17], 4.13%; in assay [18] it was 9.03%. In addition, the inhibition in assay [19] was 12.6%; in [20], 1.83%.
Take `NS(=O)(=O)c1ccc(N/N=C2\C(=O)Nc3ccc4ncccc4c32)cc1`: the inhibition in assay [1] was 30.1%; in assay [2] it was 13.6%; in assay [3] it was 73.5%; in assay [4], 1.63%; in assay [5], 13.7%; in assay [6], 5.75%. In addition, the inhibition in assay [7] was 27.8%; in [8] it was -0.5%; in [9], 1.85%; in [10], 2.75%; in assay [11], 18.5%; in assay [12], 2.63%. Besides, the inhibition in [13] was found to be 17.3%; in assay [14] it was 1.52%; in assay [15], 22.4%; in assay [16], 14.2%; in assay [17], 67.7%; in [18], 61.6%. In addition, the inhibition in assay [19] stood at 88.6%; in [20] it was 63.8%.
As for `CCn1c(-c2nonc2N)nc2ccccc21`, the inhibition in assay [1] is 0.78%; in assay [2], 5.97%; in assay [3], 8.93%; in assay [4] it was 4.98%; in assay [5], 6.36%; in assay [6] it was 2.87%. In addition, the inhibition stood at 1.78% in assay [7]; 3.31% in assay [8]; 2.08% in [9]; 1.11% in assay [10]; 0.89% in assay [11]; 5.98% in [12]. The inhibition in assay [13] was -0.06%; in assay [14], 1.96%; in assay [15] it was 1.39%; in assay [16], -0.66%; in [17], 1.16%; in assay [18], 3.69%. Besides, the inhibition in assay [19] is 4.29%; in assay [20], 3.84%.
On to `COc1cc(N2CCN(C(C)C)CC2)ccc1Nc1nc(Nc2ccc(F)cc2C(N)=O)c2cc[nH]c2n1`, for which the inhibition in assay [1] worked out at 9.69%; in [2], 3.05%; in assay [3], 7.94%; in [4] it was 101%; in [5] it was 101%; in [6], 103%. Also, the inhibition in assay [7] was 102%; in [8], 76.1%; in assay [9], 96.7%; in assay [10], 2.65%; in [11] it was 5.47%; in [12], 3.68%. Further, the inhibition amounted to 2.03% in assay [13]; 2.05% in assay [14]; 2.59% in [15]; 0.12% in assay [16]; 11.6% in assay [17]; 4.96% in assay [18]. In addition, the results for the inhibition in assay [19] and in [20] were 15.3% and -0.57%, respectively.
`Fc1cccc(COc2ccc(Nc3ncnc4sc(-c5ccco5)cc34)cc2Cl)c1`: the inhibition in assay [1] was 4.89%; in [2] it was 4.32%; in assay [3], 6.64%; in [4] it was 0.23%; in assay [5] it was 0.87%; in assay [6], 1.94%. In addition, the inhibition in [7] was 2.78%; in [8], 2.1%; in assay [9], 2.84%; in [10], 0.55%; in assay [11], 3.14%; in assay [12], 0.17%. The inhibition in [13] is 3.56%; in assay [14] it was 1.34%; in assay [15], 1.22%; in assay [16], -3.93%; in [17], -1.55%; in assay [18], 3.37%. The figures for the inhibition in assay [19] and in assay [20] were 10.4% and 6.1%, respectively.
